# IL1B secr inh = inflammasome signaling inhibition, IL-1 beta readout; THP-1 LPS/ATP IL-1B secretion, AlphaLISA, 16 h; stronger effect = lower value; activity change, % at 57.5 µM; hit rate 4.7% among 360,000; in the data active means activity change below about -50%; inconclusive means mostly about -30% to -49%
#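 Secreted IL-1B measured by AlphaLISA bead assay after 16 h compound exposure of THP-1 cells; compounds (final up to 57.5 uM) added 1 h before LPS (250 ng/mL) and ATP (1.25 mM) stimulation; lower signal means less secretion.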
# LDHA block = LDHA (human) enzyme inhibition | purified LDHA, NADH/diaphorase-resazurin fluorescence; stronger effect = lower value | activity change, % (values are at about 110 or 230 µM) | hit rate 0.15% among 480,000 | AID 1347041 | P00338; in the data active means activity change below about -30%; inconclusive means mostly about -25% to -30%
#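 Resorufin fluorescence (ex540/em590), read at 0 and 20 min after diaphorase/resazurin addition, reports the NADH left after a 5 min room-temperature reaction of 2 nM human LDH5 with 0.06 mM NADH and 0.2 mM pyruvate.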
# RORg inh = blocks mouse ROR gamma transcriptional activity | Drosophila S2 Gal4-RORgamma UAS-luciferase reporter, 20 h | Potency, µM (highest dose often 53.6 µM), most hits filed as inhibitors | hit rate 5.4% among 310,000 | AID 2551; further: nearly all actives have a fitted effect of over 60% in size
# Target sequence (P51450 whole entry, looked up, the tested form may be a part): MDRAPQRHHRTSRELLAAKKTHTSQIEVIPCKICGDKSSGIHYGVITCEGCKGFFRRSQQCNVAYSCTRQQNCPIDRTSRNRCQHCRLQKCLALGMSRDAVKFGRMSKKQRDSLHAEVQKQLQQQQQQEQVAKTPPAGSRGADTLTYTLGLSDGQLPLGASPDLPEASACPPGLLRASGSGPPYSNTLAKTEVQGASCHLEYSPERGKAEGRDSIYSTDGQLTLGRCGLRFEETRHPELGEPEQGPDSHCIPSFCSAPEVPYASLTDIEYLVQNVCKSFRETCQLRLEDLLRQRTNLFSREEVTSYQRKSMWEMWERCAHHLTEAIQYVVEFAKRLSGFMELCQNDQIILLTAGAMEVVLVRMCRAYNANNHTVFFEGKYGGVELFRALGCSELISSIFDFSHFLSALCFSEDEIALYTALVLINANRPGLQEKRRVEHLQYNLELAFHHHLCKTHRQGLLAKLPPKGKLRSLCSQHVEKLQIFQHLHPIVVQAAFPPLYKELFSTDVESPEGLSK
#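 Read-out: Photinus luciferase luminescence; inhibitors lower reporter signal. Insect Schneider cells with Gal4-ROR gamma fusion under metallothionein promoter, UAS reporter; 700 uM final copper sulfate induction, 20 hr, ambient temperature.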
# VP16 counter = inhibits Gal4-VP16 luciferase reporter, ROR gamma counter-screen; Drosophila S2 Gal4-VP16 UAS-luciferase, luminescence, 20 h; Potency, µM (doses to about 53.6 µM), most hits filed as inhibitors; hit rate 3.5% among 310,000;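 further: Gal4-VP16 expression switched on by copper sulfate through the metallothionein promoter; nearly all actives have a fitted effect of over 50% in size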
# TDP1 cell CPT = DT40-hTDP1 cell growth loss with CPT; hit rate 12% among 420,000; chicken DT40 Tdp1-/-;hTDP1 cells + 20 nM CPT, ATP luminescence, 48 h; Potency, µM (titrated, usually from 46.2 µM), actives largely listed as inhibitors; further: nearly all actives have a fitted effect of over 55% in size
#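 Chicken DT40 Tdp1-/- cells stably complemented with human TDP1 were seeded at 400 cells/well in medium containing 20 nM camptothecin, exposed to pin-transferred compounds, and grown at 37 °C for at least 48 hr. Viability was read as ATP luminescence.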
# TDP1 cell noCPT = qHTS for Inhibitors of human tyrosyl-DNA phosphodiesterase 1 (TDP1): qHTS in cells in absence of CPT; hit rate 15% among 420,000; Potency, µM (highest dose often 46.2 µM), usual class: inhibitors; DT40 Tdp1-/- hTDP1 cells, no CPT, ATP luminescence, 48 h; further: nearly all actives have a fitted effect of over 55% in size
#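 Compound effects on proliferation are scored in DT40 Tdp1-/-;hTDP1 cells in the absence of CPT. ATP levels (CellTiter-Glo luminescence) are recorded after a ≥48 hr, 37 °C incubation.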
# A number is an active result; – = inactive; ? = inconclusive; · = no result shown; [ ] = dose if it differs, or a comment. Hits are enriched below; roughly 18% of the tested compounds scored in any of these assays. Unless noted, the call rests on the fitted dose curve; in most records, active means well fitted curve in the direction sought with a large enough effect; inconclusive means small, poorly fitted or top-dose-only effect, or another doubt; inactive means no such curve, though single readings can be large; an effect the other way counts as inactive or inconclusive.
SMILES,IL1B secr inh,LDHA block,RORg inh,VP16 counter,TDP1 cell CPT,TDP1 cell noCPT
O=C(C[C@H]1C[C@H](C(=O)N2CCCCC2)[C@@]2(CCc3ccccc3)c3[nH]c4cc(-c5ccco5)ccc4c3CCN2C1=O)NCc1ccco1,-51,–,·,·,?,?
CCCCN(CC)C(=O)c1cc2cc3ccc(OC)cc3nc2o1,?,–,–,–,?,?
COc1ccc(NC(=O)CCc2c(C)nc3cc(-c4cccc(F)c4)nn3c2C)cc1Cl,·,–,·,·,16µM,13µM
CCCCn1nc(C(=O)N(Cc2ccc3c(c2)OCO3)C2CCCC2)c2ccccc2c1=O,·,–,·,·,·,·
COc1ccc(CCNC(=O)[C@H](CC(C)C)NC(=O)N2CCn3c2nc2ccccc23)cc1OC,-66.0,–,–,–,–,?
Cc1ccc(Nc2nccc(N(C)c3ccc4c(C)n(C)nc4c3)n2)cc1S(N)(=O)=O,·,·,·,·,11µM,13µM
Nc1nonc1C(=Nc1ccc(Br)cc1)NO,–,–,–,–,26µM,?
COc1ccc(N=C(NN)c2ccc3ccccc3n2)cc1,–,–,10µM,?,–,?
CCc1nn2c(=O)c(S(=O)(=O)Nc3ccc(C(C)C)cc3)c(C)nc2s1,–,–,?,–,?,16µM
COCCNC(=O)C[C@@H]1C[C@H]2c3cc(NC(=O)Nc4ccc(F)cc4)ccc3O[C@H]2[C@H](CO)O1,–,–,·,·,?,8.2µM
O=C(NNC(=O)c1cccc(Br)c1)Nc1ccc(Cl)cc1,–,–,–,–,23µM,?
Cc1ccc(CSc2ccc(S(=O)(=O)N3CCCC3)cn2)cc1,–,–,·,·,–,–
CNS(=O)(=O)c1ccc(NC(=O)c2cc3ccccc3oc2=O)cc1,·,–,·,·,·,·
Cc1cc(C)n(-c2nc3c(c(=O)n(CCN4CCCCC4)c(=O)n3C)n2C)n1,·,–,·,·,·,·
Cn1cc(C(=O)c2ccc(Cl)cc2)cc1-c1nc2ccccc2n1C,-72,–,?,?,13µM,18µM
Nc1nnnn1NCc1cc(Cl)ccc1OCc1ccc(Cl)cc1Cl,·,–,·,·,·,·
O=Cc1nccc2ccccc12,–,–,·,·,9.2µM,6.5µM
CC(=O)c1ccc2c(c1)N(Cc1ccc3ccccc3c1)C(=O)C(C)S2 (stereo not given),–,–,·,·,5.8µM,5.2µM
CCN1CCN(C(c2cccnc2)c2c(NC(=O)c3ccco3)sc(C)c2C)CC1 (stereo not given),?,–,·,·,16µM,23µM
CCOc1ccc(CN2CCN(Cc3ccc4c(c3)c3ccccc3n4CC)CC2)cc1,·,–,·,·,?,14.6µM
COc1ccc(CCNc2nc(C)cc(=O)[nH]2)cc1OC,–,–,·,·,–,–
Cc1onc(-c2c(F)cccc2Cl)c1C(=O)Nc1ccc(S(=O)(=O)N2CCOCC2)cc1,–,–,·,·,–,?
O=Cc1c(-c2ccc(Cl)cc2Cl)[nH]c2ccccc12,·,–,·,·,·,·
O=C(Cc1ccc(-c2ccccc2)cc1)NNC(=S)NCc1ccco1,–,–,5.62µM,?,?,16.4µM
Cc1ccc(C(=O)N2CCN(c3ccccc3)CC2)cc1NC(=O)c1nsc2ccccc12,·,–,·,·,20.6µM,?
SMILES,IL1B secr inh,LDHA block,RORg inh,VP16 counter,TDP1 cell CPT,TDP1 cell noCPT
CC(C)C(NC(=O)c1ccc(Cl)cc1)C(=O)NCc1cnn(-c2ccccc2)c1 (stereo not given),·,–,·,·,·,·
FC(F)(F)c1ccc(Cl)c(N/N=C/c2ccc(OCc3ccccc3)cc2)c1,·,–,·,·,·,·
CCN(CC)c1ccc(NC(=S)Nc2ccc(F)cc2)cc1,?,–,8.9µM,?,?,23µM
CCOC(=O)C(=O)c1c(-c2ccccc2)nc2ccccn12,–,–,–,–,?,?
COCCn1c(N2CCN(Cc3c(F)cccc3Cl)CC2)nc2c1c(=O)[nH]c(=O)n2C,·,–,·,·,·,·
O=C(N/N=C/c1cccnc1)c1ccc2c(c1)OCO2,–,–,–,–,–,–
O=c1oc2ccccc2c(NC2CCCC2)c1NS(=O)(=O)c1cccc(F)c1,·,–,·,·,·,·
CCOC(=O)c1scc(-c2ccccc2)c1S(=O)(=O)N1CCN(c2ccccc2OC)CC1,·,–,·,·,8.2µM,13µM
Cc1ccc(C(C)NC(=O)C2(c3cccc(F)c3)CCOCC2)s1 (stereo not given),·,–,·,·,·,·
CCOC(=O)C1=C(CN2CCN(c3ccccc3OC)CC2)NC(=O)NC1c1ccccc1 (stereo not given),·,–,·,·,?,?
Cc1ccc(Cl)c(OCC(=O)NCC(c2cccs2)N2CCOCC2)c1 (stereo not given),?,–,·,·,25.9µM,?
COc1ccc(-n2cnnc2SCC(=O)c2ccc(S(=O)(=O)N3CCOCC3)cc2)cc1,–,–,?,20µM,–,–
N#C/C(=C/C1=C(N2CCOCC2)C(=C/c2cccc([N+](=O)[O-])c2)/CC1)C(=O)Nc1ccccc1F,–,–,·,·,10µM,8.2µM
CCOC(=O)CCCCC(=O)c1[nH]c(=O)[nH]c1CSc1nc(C)cc(=O)[nH]1,?,–,–,–,–,–
COc1cccc(NC(=O)CSc2nc3ccc(NC(=O)c4ccco4)cc3s2)c1,·,–,·,·,13µM,18µM
COc1cccc(CNC(=S)Nc2cc(C)cc(C)c2)c1,–,–,4.47µM,–[10 µM],–,–
COc1ccc(-c2cc(=O)oc(-c3cccc(C)c3)n2)cc1,–,–,–,–,?,18µM
Cc1ccccc1NC(=O)CCC(=O)N1CCSc2ccccc21,·,–,·,·,–,?
COc1cccc(-c2cc(C(F)(F)F)n3nc(C(=O)N4CCCCC4c4cccnc4)cc3n2)c1 (stereo not given),-71.8,–,–,–,16.4µM,16.4µM
CC(=O)C1=CCC(c2ccccc2F)N(S(=O)(=O)c2ccc(C)cc2)C1 (stereo not given),?,–,·,·,?,?
Cc1nc(NC(=O)c2cc(Cl)cc(Cl)c2)sc1C,·,–,·,·,·,·
Cc1ccc(C(=O)c2cn(Cc3ccccc3)c3ccccc3c2=O)cc1,·,–,·,·,23.1µM,20.6µM
O=C1C=C(Nc2ccc(O)cc2)C(=O)c2ccccc21,–,–,–,?,14.6µM,13µM
Cc1ccc2[nH]c(=O)c3cc(C(=O)NCc4ccc(Cl)cc4)sc3c2c1,·,–,·,·,·,·
Cc1cc(C)c(NC(=O)Cn2cc(S(=O)(=O)Cc3ccccc3F)c3ccccc32)c(C)c1,·,-31,·,·,?,?
O=C(OCc1cc(=O)oc2cc(O)ccc12)c1ccc(F)cc1,·,–,·,·,·,·
Cc1c(C(=O)N2CCN(C(c3ccccc3)c3ccccc3)CC2)oc2ccccc12,–,–,·,·,16.4µM,?
COc1ccc(OC)c(CCNC(=O)c2nc(-c3ccc(Cl)cc3)n3c2CCCCC3)c1,·,–,·,·,10µM,9.2µM
